Data on 16 molecules can be found in PubChem BioAssay.

Active and inactive are the calls of the source.

Assay [1] can be described thus: A549 cell viability effects, profiling panel, calcein-AM fluorescence, 48 h, basal (AID 1162). Conditions: higher = more signal.
Assay [2] can be described thus: adipocyte viability effects, profiling panel, cell-based, 3T3-L1 adipocytes, calcein-AM fluorescence, 48 h, basal (AID 1163). Conditions: 3T3-L1 adipocytes viability, higher = more signal.
The nature of assay [3]: HepG2 cell viability effects, profiling panel, calcein-AM fluorescence, 48 h, basal (AID 1164). The following applies: higher = more signal.
Assay [4] in a line: MM1S cell viability effects, profiling panel, calcein-AM fluorescence, 48 h, basal (AID 1165).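 Note: viability of MM1S multiple myeloma cells under basal unstimulated conditions.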 Conditions: higher = more signal.
A short description of assay [5]: basal RPMI8226 viability, no added stimulus, profiling panel, cell-based, calcein-AM fluorescence, 48 h, PK04 Diversity Set (AID 1166).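 Note: cells grown under basal conditions without added stimulus.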 Conditions: RPMI8226 myeloma viability, higher = more signal.
The nature of assay [6]: basal HepG2 mitochondrial membrane potential changes, profiling panel, cell-based, JC-1 fluorescence, 24 h, 100 nL compound (AID 1167). The following applies: higher = more signal.
Assay [7] can be described thus: basal 3T3-L1 adipocyte mitochondrial potential changes, profiling panel, cell-based, JC-1 fluorescence, 3T3-L1 adipocytes, 24 h, 100 nL compound (AID 1168). The following applies: JC-1 mitochondrial fluorescence, higher = more signal, called active from +8 up or from −8 down.
Assay [8] is described as follows: basal RPMI8226 mitochondrial membrane potential changes, profiling panel, cell-based, JC-1 fluorescence, 24 h, 100 nL compound (AID 1169). Conditions: RPMI8226 myeloma, JC-1 mitochondrial potential fluorescence, higher = more signal.
Assay [9] in a line: basal MM1S mitochondrial membrane potential changes, profiling panel, cell-based, JC-1 fluorescence, 24 h, 100 nL compound (AID 1170). The following applies: higher = more signal.
Assay [10] in a line: A549 lung cancer cell viability effects, profiling panel, resazurin fluorescence, 24 h, PK04 Diversity Set (AID 1171). The following applies: higher = more signal, called active from +8 up or from −8 down. A general note: Resazurin is reduced to fluorescent resorufin, in cell work by metabolically active cells.
Note: test concentration not given here.

With `COCCOC(=O)N1C(=O)[C@@]2(c3cc(C#CCC(C(=O)OC)C(=O)OC)ccc31)[C@H](C(=O)NC[C@H](O)c1ccccc1)[C@H]1C(=O)O[C@H](c3ccccc3)[C@H](c3ccccc3)N1[C@@H]2c1ccc(O)cc1`, the z-score in [1] is 0.395; in [2] it was 0.408; in assay [3], 1.26; in assay [4], -0.99; in [5], -1.74; in [6], 0.126. In addition, the z-score is -0.489 (inactive) in assay [7], -0.39 in assay [8], -0.491 in [9] and -0.227 (inactive) in assay [10].
`COCC1C2CC[C@H]3C(OCc4ccc(OC)cc4)OC[C@]4(C)[C@H]3C2=C(CN4C(=O)OC(C)(C)C)[C@H](C)C1COC` (stereo not given in full): the z-score in assay [1] was -0.226; in assay [2] it was 0.335; in [3] it was 0.919; in [4] it was -2.64; in [5], -4.48; in assay [6], 5.54. The z-score is -0.664 (inactive) in assay [7], -0.205 in assay [8], -1.22 in assay [9] and -0.0834 (inactive) in [10].
In the case of `CN1C=C(C(=O)OCCS(C)(=O)=O)C(C(=O)OCCS(C)(=O)=O)=CC(c2ccc(CO)cc2)=CC1c1cccs1` (stereo not given), the z-score in assay [1] is 0.574; in assay [2], -0.72; in assay [3], 0.977; in [4] it was -1.43; in assay [5] it was -1.1; in assay [6] it was -0.963. Besides, the z-score in [7] is -0.345 (inactive); in assay [8], -0.627; in assay [9] it was 0.0752; in assay [10], 0.458 (inactive).
`COC(=O)c1c2oc(c1C(=O)OC)C(=O)N1CCC[C@H]1Cn1nncc1CN(Cc1ccccc1)C(=O)N[C@H](CO)CC2`: the z-score is -0.0989 in assay [1]; -0.723 in assay [2]; 0.436 in assay [3]; 0.829 in assay [4]; 0.394 in [5]; 0.488 in assay [6]. Also, the z-score is 0.172 (inactive) in assay [7], -0.136 in assay [8], -0.882 in assay [9] and 0.744 (inactive) in assay [10].
In the case of `CO[C@H]1O[C@H](CO)[C@@H](OC(=O)CCc2ccccc2)[C@H](OC(=O)c2cc3ccccc3[nH]2)[C@H]1OC(=O)c1cc2ccccc2[nH]1`, the z-score in [1] is 0.98; in [2], 0.679; in [3], 0.138; in assay [4], -2.82; in [5] it was -2.54; in assay [6], -2.04. Moreover, the z-score in [7] is 1.36 (inactive); in [8], -0.502; in [9], -1.1; in assay [10], -2.84 (inactive).
For `[N-]=[N+]=NCc1ccccc1C[C@]1(C(=O)N2CCOCC2)COC(c2ccc(OCCCO)cc2)=N1`, the z-score in assay [1] is 0.0386; in assay [2], 0.926; in [3] it was 0.383; in [4] it was -3.46; in assay [5] it was -2.89; in [6], 1.72. Besides, the z-score in assay [7] is 0.665 (inactive); in assay [8] it was -0.843; in [9] it was -0.968; in assay [10], -0.36 (inactive).
Turning to `[N-]=[N+]=Nc1ccccc1C[C@]1(C(=O)NCc2ccccc2)COC(c2ccc(OCCCO)cc2)=N1`, the z-score in assay [1] is -0.827; in assay [2], -0.143; in assay [3], -1.65; in assay [4], -3.58; in assay [5], -4.42; in assay [6], 0.789. For the same molecule, the z-score in assay [7] is 0.443 (inactive); in assay [8], -1.17; in assay [9] it was -2.33; in [10], -1.41 (inactive).
In the case of `COCC(=C=CC[C@@H](O)c1cccc(OCCO)c1)CCO`, the z-score in assay [1] was 0.611; in [2] it was 0.314; in [3] it was 0.356; in assay [4], 0.55; in [5], -0.0681; in assay [6] it was 0.00786. Also, the z-score was 0.176 (inactive) in assay [7], 1.15 in assay [8], -0.447 in [9] and 0.0444 (inactive) in assay [10].
As to `CCCCC=C[C@@H](NC(=O)c1ccccc1)c1ccccc1`, the z-score in assay [1] is -1.07; in [2] it was -0.417; in assay [3], -1.02; in assay [4] it was -0.842; in assay [5] it was -2.29; in [6], 0.18. Also, the z-score in assay [7] was -1.04 (inactive); in assay [8], 0.135; in assay [9], -0.434; in assay [10], 0.962 (inactive).
On to `CC(C)C(CO)N1C(=O)[C@@H]2[C@H]3C(=O)OCC=C[C@H]3OC23C=CCN(C(C)(C)C)C(=O)[C@@H]13` (stereo not given in full), for which the z-score in assay [1] was -0.234; in assay [2], -0.783; in assay [3], -0.543; in assay [4], 0.583; in assay [5], -0.251; in assay [6], -1.16. Also, the z-score in [7] was -0.0819 (inactive); in assay [8], 0.185; in [9], 0.264; in [10] it was -0.166 (inactive).
With `CC(C)C[C@@H]1NC(=O)[C@H]2C[C@@H](C(=O)NCCCCCN)[C@@H](c3cccc(OCCO)c3)N2C1=O`, the z-score in [1] was 0.779; in assay [2], 0.57; in [3], 1.3; in assay [4], 0.64; in assay [5], -0.0687; in assay [6] it was 1.07. The z-score in assay [7] was 0.97 (inactive); in assay [8] it was -0.336; in assay [9], -0.16; in [10] it was 0.11 (inactive).
For the molecule `COCCCNC(=O)[C@@]1(Sc2ccc(C)cc2)CC(=O)N(C(C)C)[C@@H]1c1ccc(CO)cc1I`, the z-score was 0.781 in [1]; 1.74 in assay [2]; -1.16 in assay [3]; -2.2 in assay [4]; -2.38 in [5]; 0.544 in assay [6]. The z-score in assay [7] is -0.0068 (inactive); in assay [8], -0.205; in assay [9] it was -2.75; in assay [10], 0.534 (inactive).
Consider `O=C1[C@@H]2[C@@H](CC(COc3ccccc3)=C3[C@@H](CCc4ccccc4)OB(O)C[C@@H]32)C(=O)N1Cc1ccccc1`, for which the z-score is -0.607 in assay [1]; -0.141 in assay [2]; -0.752 in [3]; -3.22 in [4]; -4.09 in [5]; -0.851 in [6]. Also, the z-score in [7] was 0.453 (inactive); in [8], -1.07; in assay [9], 0.253; in assay [10], -0.0787 (inactive).
On to `C=C(CCCC)/C(=C/C[C@H](OC(C)=O)c1ccc(OCCO)cc1)c1cc(C(=O)OC)ccc1OC`, for which the z-score in assay [1] is 0.899; in assay [2] it was 1.18; in [3] it was 1.74; in assay [4], -2.88; in assay [5], -1.83; in assay [6], 2.2. The z-score was 0.151 (inactive) in assay [7], -0.864 in assay [8], -0.957 in assay [9] and 1.09 (inactive) in [10].
With `Cc1ccc(F)cc1S(=O)(=O)N[C@@H]1CCN(Cc2cccc3[nH]ccc23)C1`, the z-score in assay [1] was 0.139; in assay [2] it was -0.658; in [3], -0.415; in assay [4] it was -1.14; in [5], -0.864; in assay [6], 0.0617. In addition, the z-score in assay [7] was -0.65 (inactive); in assay [8], 0.263; in assay [9] it was -0.161; in [10], -0.398 (inactive).
As to `C=C/C=C/[C@@H]1C(=C)CN([C@@H](Cc2ccccc2)C(=O)OC)[C@H]1[C@@H](O)Cc1ccccc1`, the z-score in [1] is 0.192; in assay [2], -0.47; in assay [3] it was 0.438; in [4], -3.04; in [5], -2.15; in [6], -0.28. Moreover, the z-score in assay [7] is 0.147 (inactive); in assay [8], -0.975; in assay [9], -2.24; in assay [10], 0.663 (inactive).
